In all, about 5,500 compounds went through this assay and about 2,000 (36%) were called active. Another 18% or so got no clear call; they are omitted. Rule as the data show it: active = normalized growth mostly below about 0.91 (no sharp cut-off); inconclusive = no clear call, values can overlap the other calls; inactive = mostly above about 0.92. The list shows a part of the results.
Assay: chemical genetic growth profiling, strain panel (AID 1159580);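 also: tested at 20 µM; growth read once vehicle control cultures reached saturation at 30 °C; 1 = growth at the plate median or of vehicle wells; lower values mean less growth of the strain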
Settings: growth OD

Measured: normalized growth

COc1ccc(C(=O)CC(=O)c2ccc(C(C)(C)C)cc2)cc1
active: S. cerevisiae deletion strains, locus YLR262C, strain YPT6 (second series), stronger effect = lower value 0.801
inactive: S. cerevisiae deletion strains, locus YJR075W, strain HOC1, stronger effect = lower value 0.936 | S. cerevisiae deletion strains, locus YKL009W, strain mrt4, stronger effect = lower value 1.02 | S. cerevisiae deletion strains, locus YKL068W, stronger effect = lower value 0.996 | S. cerevisiae deletion strains, locus YKL085W, strain MDH1 (second series), stronger effect = lower value 0.989 | S. cerevisiae deletion strains, locus YKL085W, strain MDH1, stronger effect = lower value 0.989 | S. cerevisiae deletion strains, locus YKL160W, strain elf1, stronger effect = lower value 0.982 | S. cerevisiae deletion strains, locus YKL190W, strain CNB1, stronger effect = lower value 0.986 | S. cerevisiae deletion strains, locus YKR001C, strain vps1, stronger effect = lower value 1 | S. cerevisiae deletion strains, locus YKR026C, strain gcn3, stronger effect = lower value 0.988 | S. cerevisiae deletion strains, locus YKR091W, strain srl3, stronger effect = lower value 0.99 | S. cerevisiae deletion strains, locus YLL001W, strain dnm1, stronger effect = lower value 0.998 | S. cerevisiae deletion strains, locus YLL026W, stronger effect = lower value 0.998 | S. cerevisiae deletion strains, locus YLL041C, strain sdh2, stronger effect = lower value 0.972 | S. cerevisiae deletion strains, locus YLR027C, strain aat2, stronger effect = lower value 0.988 | S. cerevisiae deletion strains, locus YLR039C, strain RIC1, stronger effect = lower value 0.884 | S. cerevisiae deletion strains, locus YLR058C, strain SHM2, stronger effect = lower value 1.01 | S. cerevisiae deletion strains, locus YLR102C, strain apc9, stronger effect = lower value 1 | S. cerevisiae deletion strains, locus YLR113W, strain HOG1, stronger effect = lower value 0.969 | S. cerevisiae deletion strains, locus YLR221C, strain rsa3, stronger effect = lower value 0.937 | S. cerevisiae deletion strains, locus YLR258W, strain gsy2, stronger effect = lower value 0.971 | S. cerevisiae deletion strains, locus YLR262C, strain YPT6, stronger effect = lower value 0.903 | S. cerevisiae deletion strains, locus YLR268W, strain sec22, stronger effect = lower value 1 | S. cerevisiae deletion strains, locus YLR320W, strain mms22, stronger effect = lower value 0.956 | S. cerevisiae deletion strains, locus YLR330W, strain CHS5, stronger effect = lower value 1 | S. cerevisiae deletion strains, locus YLR342W, strain FKS1 (second series), stronger effect = lower value 1.1 | S. cerevisiae deletion strains, locus YLR342W, strain FKS1, stronger effect = lower value 0.992 | S. cerevisiae deletion strains, locus YLR357W, strain rsc2, stronger effect = lower value 1.03 | S. cerevisiae deletion strains, locus YLR370C, strain arc18, stronger effect = lower value 1 | S. cerevisiae deletion strains, locus YLR371W, strain rom2, stronger effect = lower value 1.01 | S. cerevisiae deletion strains, locus YLR384C, strain iki3, stronger effect = lower value 1.01 | S. cerevisiae deletion strains, locus YLR418C, strain cdc73, stronger effect = lower value 0.952 | S. cerevisiae deletion strains, locus YML016C, strain PPZ1, stronger effect = lower value 1 | S. cerevisiae deletion strains, locus YML032C, strain rad52, stronger effect = lower value 1 | S. cerevisiae deletion strains, locus YML120C, strain ndi1, stronger effect = lower value 1 | S. cerevisiae deletion strains, locus YML124C, strain tub3, stronger effect = lower value 1 | S. cerevisiae deletion strains, locus YMR058W, strain fet3, stronger effect = lower value 0.996 | S. cerevisiae deletion strains, locus YMR078C, strain ctf18, stronger effect = lower value 1.01 | S. cerevisiae deletion strains, locus YMR125W, strain sto1, stronger effect = lower value 0.977 | S. cerevisiae deletion strains, locus YMR129W, stronger effect = lower value 0.983 | S. cerevisiae deletion strains, locus YMR205C, strain PFK2, stronger effect = lower value 0.97 | S. cerevisiae deletion strains, locus YMR223W, strain ubp8, stronger effect = lower value 1 | S. cerevisiae deletion strains, locus YMR231W, strain pep5, stronger effect = lower value 1.02 | S. cerevisiae deletion strains, locus YMR263W, strain SAP30, stronger effect = lower value 0.988 | S. cerevisiae deletion strains, locus YMR307W, strain GAS1, stronger effect = lower value 0.746 | S. cerevisiae deletion strains, locus YNL067W, strain RPL9B, stronger effect = lower value 0.912 | S. cerevisiae deletion strains, locus YNL071W, strain lat1, stronger effect = lower value 0.998 | S. cerevisiae deletion strains, locus YNL128W, strain TEP1, stronger effect = lower value 0.98 | S. cerevisiae deletion strains, locus YNL153C, strain GIM3, stronger effect = lower value 0.996 | S. cerevisiae deletion strains, locus YNL183C, strain NPR1, stronger effect = lower value 0.958 | S. cerevisiae deletion strains, locus YNL209W, strain ssb2, stronger effect = lower value 1.02 | S. cerevisiae deletion strains, locus YNL233W, strain BNI4, stronger effect = lower value 0.995 | S. cerevisiae deletion strains, locus YNL248C, strain rpa49, stronger effect = lower value 0.963 | S. cerevisiae deletion strains, locus YNL250W, strain rad50, stronger effect = lower value 0.993 | S. cerevisiae deletion strains, locus YNL271C, strain bni1, stronger effect = lower value 1 | S. cerevisiae deletion strains, locus YNL298W, strain CLA4, stronger effect = lower value 1.02 | S. cerevisiae deletion strains, locus YNL307C, strain MCK1, stronger effect = lower value 1.01 | S. cerevisiae deletion strains, locus YNL322C, strain KRE1 (second series), stronger effect = lower value 1.01 | S. cerevisiae deletion strains, locus YNL322C, strain KRE1, stronger effect = lower value 0.994 | S. cerevisiae deletion strains, locus YNR049C, strain mso1, stronger effect = lower value 0.987 | S. cerevisiae deletion strains, locus YNR052C, strain pop2, stronger effect = lower value 1.01 | S. cerevisiae deletion strains, locus YOL006C, strain TOP1, stronger effect = lower value 0.82 | S. cerevisiae deletion strains, locus YOL012C, strain htz1 1.06 | S. cerevisiae deletion strains, locus YOL147C, strain pex11, stronger effect = lower value 1 | S. cerevisiae deletion strains, locus YOR001W, strain rrp6, stronger effect = lower value 0.979 | S. cerevisiae deletion strains, locus YOR061W, strain CKA2, stronger effect = lower value 1 | S. cerevisiae deletion strains, locus YOR069W, strain VPS5, stronger effect = lower value 1 | S. cerevisiae deletion strains, locus YOR070C, strain gyp1, stronger effect = lower value 0.986 | S. cerevisiae deletion strains, locus YOR080W, strain dia2, stronger effect = lower value 1.01 | S. cerevisiae deletion strains, locus YOR083W, strain WHI5, stronger effect = lower value 0.98 | S. cerevisiae deletion strains, locus YOR106W, strain vam3, stronger effect = lower value 0.904 | S. cerevisiae deletion strains, locus YOR136W, strain idh2, stronger effect = lower value 0.99 | S. cerevisiae deletion strains, locus YOR144C, strain elg1, stronger effect = lower value 1 | S. cerevisiae deletion strains, locus YOR184W, strain ser1, stronger effect = lower value 0.955 | S. cerevisiae deletion strains, locus YOR231W, strain MKK1, stronger effect = lower value 1.01 | S. cerevisiae deletion strains, locus YOR265W, strain rbl2, stronger effect = lower value 0.998 | S. cerevisiae deletion strains, locus YOR270C, strain vph1, stronger effect = lower value 0.827 | S. cerevisiae deletion strains, locus YOR290C, strain snf2, stronger effect = lower value 0.991 | S. cerevisiae deletion strains, locus YOR316C, strain cot1, stronger effect = lower value 1 | S. cerevisiae deletion strains, locus YPL051W, strain arl3, stronger effect = lower value 0.992 | S. cerevisiae deletion strains, locus YPL055C, strain LGE1, stronger effect = lower value 0.88 | S. cerevisiae deletion strains, locus YPL078C, strain atp4, stronger effect = lower value 0.998 | S. cerevisiae deletion strains, locus YPL106C, strain sse1, stronger effect = lower value 1 | S. cerevisiae deletion strains, locus YPL240C, strain hsp82, stronger effect = lower value 0.995 | S. cerevisiae deletion strains, locus YPL241C, strain CIN2, stronger effect = lower value 0.988 | S. cerevisiae deletion strains, locus YPL256C, strain CLN2, stronger effect = lower value 1 | S. cerevisiae deletion strains, locus YPR119W, strain clb2, stronger effect = lower value 0.998 | S. cerevisiae deletion strains, locus YPR141C, strain kar3, stronger effect = lower value 0.996 | S. cerevisiae deletion strains, locus YPR163C, strain tif3, stronger effect = lower value 1.01 | S. cerevisiae deletion strains, locus YPR167C, strain met16, stronger effect = lower value 1 | S. cerevisiae deletion strains, strain wtn01, stronger effect = lower value 0.996 | S. cerevisiae strains, strain wild type, stronger effect = lower value 0.975
